# An excerpt weighted towards active compounds, which were near 2.9% of everything screened.
# ADAM17 inh = ADAM17 inhibition, QFRET primary screen. P78536. recombinant ADAM17, EDANS/DABCYL FRET peptide cleavage. inhibition, % at 6.95 µM. 0.83% of 370,000 active. AID 720648;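 active means inhibition above the mean of compounds lying between control limits plus 3 SD, set per campaign, cut at about 8.5% in these data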;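 further: 0% = DMSO-only wells as the low control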
# proKLK7 act = activators of human kallikrein-7 zymogen | purified proKLK7, EDANS-DABCYL substrate fluorescence; 100% is mature enzyme control, 0% vehicle | activation, % at 7 µM | P49862 | 0.9% of 370,000 active;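 active means activation above the mean of all tested compounds plus 3 SD, computed per campaign excluding outliers beyond control limits, cut at about 13% in these data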
# ADAM10 inh = inhibitors of human ADAM10. O14672. AID 720582. recombinant ADAM10, EDANS/DABCYL FRET peptide cleavage, 3 h. 0.62% of 370,000 active. inhibition, % at 7 µM;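 active means inhibition above a per-campaign cutoff equal to the mean of compounds falling between control-based bounds plus 3 SD, cut at about 20% in these data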;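 further: 0% = DMSO wells while the 100% control is not disclosed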
# Target sequence (O14672 214-748 limits assumed): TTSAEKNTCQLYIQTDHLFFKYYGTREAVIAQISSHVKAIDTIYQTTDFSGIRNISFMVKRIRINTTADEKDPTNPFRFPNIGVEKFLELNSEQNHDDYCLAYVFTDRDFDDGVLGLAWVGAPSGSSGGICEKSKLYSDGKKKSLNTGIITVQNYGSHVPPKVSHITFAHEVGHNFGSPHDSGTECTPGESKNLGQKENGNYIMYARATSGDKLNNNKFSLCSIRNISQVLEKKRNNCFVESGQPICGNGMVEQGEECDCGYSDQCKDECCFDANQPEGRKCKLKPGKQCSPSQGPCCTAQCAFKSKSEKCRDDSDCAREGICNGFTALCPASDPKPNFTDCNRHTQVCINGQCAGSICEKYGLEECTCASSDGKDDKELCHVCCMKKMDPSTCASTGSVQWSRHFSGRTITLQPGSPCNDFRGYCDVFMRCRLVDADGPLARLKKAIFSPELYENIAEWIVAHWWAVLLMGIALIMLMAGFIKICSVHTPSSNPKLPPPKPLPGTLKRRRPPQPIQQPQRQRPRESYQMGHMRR
# PLC-gamma1 inh = blocks human PLC-gamma1 enzyme activity. inhibition, % at 12.2 µM. P19174. 0.84% of 370,000 active. purified PLC-gamma1, fluorogenic substrate, fluorescence
# PLC-beta3 inh = blocks human PLC-beta3 enzyme activity; Purified PLC-beta3, fluorogenic substrate, fluorescence; inhibition, % at 12.2 µM; 0.18% of 370,000 active; in the data active means inhibition above about 11%;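 further: 0% = median of compound wells on plate and 100% = full blocker control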
# PLCg1 ctr = counter-screen for PLC-beta3 inhibitors: inhibitors of human PLC-gamma1. shares compounds with PLC-gamma1 inh. purified PLC-gamma1, fluorogenic substrate, fluorescence. inhibition, % at 12.3 µM. 3.1% of 3,300 active. AID 743258
# PLCb3 confirm = human PLC-beta3 inhibition, confirmation; shares compounds with PLC-gamma1 inh; purified PLC-beta3, fluorogenic substrate fluorescence; inhibition, % at 12.3 µM; 1% of 3,300 active; in the data active means inhibition above about 11%
# Numbers without * were called inactive; i = inactive; / = no result shown. Unless noted, no stated cut-off is given here; in the data, active means inhibition above about 9.5%; inactive means the rest.
SMILES,ADAM17 inh,proKLK7 act,ADAM10 inh,PLC-gamma1 inh,PLC-beta3 inh,PLCg1 ctr,PLCb3 confirm
Cc1cc(OCc2nc(N)nc(N)c2-c2ccc(Cl)c(Cl)c2)ccc1[N+](=O)[O-],4,0,16,13*,0,-2,-3
CCOC(=O)[C@]12CCCCC/C=C\1N(CCc1ccc(Cl)cc1)C(=O)[C@H]2CC(=O)NCc1cccc(C(F)(F)F)c1,5,0,13,3,5,/,/
Cc1c(C(=O)OCC(=O)c2c(N)n(CC(C)C)c(=O)n(C)c2=O)oc2ccccc12,1,0,6,4,46*,-6,-4
CCOC(=O)Cn1cc(CN2CCS(=O)(=O)N(Cc3ccc(C)cc3)C(C(=O)OC)C2)nn1 (stereo not given),-5,0,-7,2,4,/,/
O=C(COC(=O)/C=C/c1ccc(OC(F)F)cc1)Nc1cccc(S(=O)(=O)N2CCCC2)c1,4,0,10,1,-6,/,/
CCOC(=O)c1c(-c2ccccc2)oc2ccc(OC(C)=O)cc12,-26,-5,-75,-37,-35,/,/
CCCCNCCCOc1cc(Cl)ccc1Cl,8,0,4,7,11*,-5,1
CCOc1nc2ccccc2cc1C=O,-5,-1,-10,0,-6,/,/
C=CC[C@@]1(c2ccccc2)Oc2ccccc2-c2nc3ccccc3nc21,-26,-15,-101,-36,-55,/,/
O=C(CCS(=O)(=O)c1ccccc1F)Nc1ccc(N2CCN(Cc3ccccc3)CC2)cc1,6,-1,15,11*,4,3,6
C/C(=N\NC(=O)c1nnn(-c2nonc2N)c1CSc1ccc(C)cc1)c1cccs1,2,-1,-18,10*,0,-11,-6
CC(SC(C)C(=O)NN=Cc1cccc(Cl)c1)C(=O)NN=Cc1cccc(Cl)c1 (stereo not given),4,0,-2,9,11*,-12,-4
Cc1ccc(CC2CC(=O)N(c3nc4ccccc4n3C)C2=O)cc1 (stereo not given),5,0,8,12*,7,-10,-3
O=C(Nc1ccc(F)cc1)Nc1c(-c2ccccc2)nc2ncccn12,-95,8,-309,-440,i,/,/
O=C(Nc1ccc(N=Nc2ccccc2)cc1)c1cccc(Cl)c1,2,-1,3,12*,8,2,3
Cc1ccsc1/C=C1\SC(N)=NC1=O,8,0,18,10*,9,-3,-2
COC(=O)CCC(=O)N1CCC(CCC(=O)NCc2ccc(F)cc2)CC1,-1,0,1,13*,-3,-4,-5
CS(=O)(=O)N(CC(=O)NCCSCc1ccccc1Cl)c1ccc(F)cc1,7,0,11,13*,0,-4,-2
C[C@H]1[C@@H](NC(=O)Cc2ccsc2)CC[C@@]23CCCN2C(=O)CCC[C@@H]13,-3,/,-1,1,0,/,/
CC(C)CN1C(=O)[C@@]2(CC(=O)N(C)C2c2ccccc2)c2cc(-n3cc(CCc4ccccc4)nn3)ccc21 (stereo not given in full),5,-1,3,10*,1,-2,0
CCOc1ccccc1Nc1nc(N)nc(CN(C)C2CCCCC2)n1,8,-1,7,6,12*,9,5
N#Cc1cc([N+](=O)[O-])cnc1Nc1ccccc1,6,0,9,10*,12*,-2,0
O=C(COC(=O)c1cnccn1)c1ccccc1,-2,0,-2,-1,12*,-4,0
O=C(/C=C/c1ccccc1)NCCc1nc2ccccc2[nH]1,3,0,-6,0,-8,/,/
Cc1ccc(Cn2cc(CN3[C@@H](Cc4ccccc4)COc4cc(Br)ccc4S3(=O)=O)nn2)cc1,1,0,-3,-1,-3,/,/
CCCNC(=O)COC(=O)CCC(=O)c1ccc(F)cc1,1,-1,13,9.8*,7,-2,-7
Cc1cccc(-n2ncc3c(N)ncnc32)c1,6,0,9,10*,12*,-3,0
Cc1ccc(S(=O)(=O)N2CCC(=O)N(C(COCc3cccc(C)c3)C(C)C)CC2)cc1 (stereo not given),7,1,12,11*,2,2,2
